A short description of experiment [1]: NCI Yeast Anticancer Drug Screen. Data for the rad50 strain (AID 155).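 Note: 0% = growth of vehicle-only cultures of the same strain.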 To be noted: S. cerevisiae rad50 strain growth inhibition, hits give high values. A digest of the protocol: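 Compounds were tested on a yeast strain with an engineered DNA damage repair alteration; the reported value is growth inhibition normalised to vehicle treatment.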
Experiment [2] in a line: NCI Yeast Anticancer Drug Screen. Data for the mec2-1 strain (AID 157). The note with it: S. cerevisiae mec2-1 strain, hits give high values. A digest of the protocol: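 Yeast mec2-1 mutant treated with compound. Readout: growth inhibition vs vehicle controls.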
Experiment [3] is described as follows: NCI Yeast Anticancer Drug Screen. Data for the sgs1 mgt1 strain (AID 161).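 Note: 0% = growth of cultures given vehicle only.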 The note with it: S. cerevisiae sgs1 mgt1 strain, hits give high values. In outline:
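Inhibition of yeast growth, normalised to vehicle-treated controls, is reported for a strain bearing genetic alterations in DNA damage repair.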

Experiment [4] can be described thus: NCI Yeast Anticancer Drug Screen. Data for the cln2 rad14 strain (AID 165).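 Note: 0% = growth equal to vehicle treated cultures.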 The note with it: S. cerevisiae cln2 rad14 strain, hits give high values. A digest of the protocol: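 cln2 rad14 yeast strain; compound exposure; growth inhibition read vs vehicle controls.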
Experiment [5] can be described thus: NCI Yeast Anticancer Drug Screen. Data for the bub3 strain (AID 167). To be noted: S. cerevisiae bub3 mutant strain, hits give high values. A digest of the protocol:
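Growth of a checkpoint-deficient yeast mutant is measured after compound exposure. Values represent inhibition relative to vehicle.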

Experiment [6] in a line: NCI Yeast Anticancer Drug Screen. Data for the mlh1 rad18 strain (AID 175). The note with it: S. cerevisiae mlh1 rad18 strain growth inhibition, hits give high values. In outline:
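Yeast w/ defined DNA-repair lesions; compound exposure; growth vs vehicle controls → % inhibition.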

Where [7] appears, read: at 5.0 µM (retest, dose inferred, filed as 0.5).
Where [8] appears, read: at 50.0 µM (retest, dose inferred, filed as 5.0).

This is part of a sample that, as a whole, favours compounds with a hit. Of some 79,000 tested, about 15% had one in any assay. Unmarked numbers belong to inactive results. The source made the active and inactive calls. Cut-off read from the data, not from the text of the source: active = growth inhibition above about 70%; inactive = the rest. Where a SMILES comes first, the peptide text is derived from it. The star is where a group is joined. Cbz = O=C(OCc1ccccc1)*

Take `CCN(CC)CCCNc1c2c(Cl)cc(Cl)cc2nc2nc(=O)[nH]c(C)c12`: the growth inhibition in experiment [1] (setting [7]) is 9%; in experiment [1] (setting [8]), 12%; in experiment [1] (at 50.0 µM) it was 8.75%; in experiment [2] (setting [7]), 8%; in experiment [2] (setting [8]) it was 16%; in experiment [2] (at 50.0 µM) it was 0.9%. Further, the growth inhibition in experiment [3] (setting [7]) was -28%; in experiment [3] (setting [8]), 6%; in experiment [3] (at 50.0 µM), 8.8%; in experiment [4] (setting [7]) it was -13%; in experiment [4] (setting [8]) it was 4%; in experiment [4] (at 50.0 µM), 39%. Further, the growth inhibition in experiment [5] (setting [7]) is -19%; in experiment [5] (setting [8]), 8%; in experiment [5] (at 50.0 µM), 34.5%; in experiment [6] (setting [7]) it was 7%; in experiment [6] (setting [8]) it was 17%; in experiment [6] (at 50.0 µM), 42.2%.

As to `C1CCC2CC3(CCNCC3)CCC2C1` (stereo not given), the growth inhibition in experiment [1] (setting [7]) is 14%; in experiment [1] (setting [8]), 55%; in experiment [1] (at 50.0 µM), 75.2% (active); in experiment [2] (setting [7]) it was 9%; in experiment [2] (setting [8]), 55%; in experiment [2] (at 50.0 µM), 55.4%. In addition, the growth inhibition in experiment [3] (setting [7]) is 16%; in experiment [3] (setting [8]), 79% (active); in experiment [3] (at 50.0 µM), 88.4% (active); in experiment [4] (setting [7]), 12%; in experiment [4] (setting [8]), 82% (active); in experiment [4] (at 50.0 µM), 83.7% (active). The growth inhibition in experiment [5] (setting [7]) was 11%; in experiment [5] (setting [8]), 66%; in experiment [5] (at 50.0 µM), 86.8% (active); in experiment [6] (setting [7]) it was 9%; in experiment [6] (setting [8]), 73% (active); in experiment [6] (at 50.0 µM), 92% (active).

With `O=C(NC(Cc1ccc(O)cc1)C(=O)NC(Cc1ccccc1)C(=O)O)OCc1ccccc1` (stereo not drawn) (Cbz-Tyr-Phe-OH; configuration not given here), the growth inhibition in experiment [1] (setting [7]) was -6%; in experiment [1] (setting [8]) it was -1%; in experiment [1] (at 50.0 µM) it was -17.3%; in experiment [2] (setting [7]) it was 29%; in experiment [2] (setting [8]) it was -1%; in experiment [2] (at 50.0 µM) it was 5.85%. Further, the growth inhibition is -2% in experiment [3] (setting [7]); 0% in experiment [3] (setting [8]); 34.1% in experiment [3] (at 50.0 µM); 1% in experiment [4] (setting [7]); 1% in experiment [4] (setting [8]); -36.5% in experiment [4] (at 50.0 µM). For the same molecule, the growth inhibition in experiment [5] (setting [7]) was -5%; in experiment [5] (setting [8]) it was -3%; in experiment [5] (at 50.0 µM), -4.3%; in experiment [6] (setting [7]) it was -2%; in experiment [6] (setting [8]), -1%; in experiment [6] (at 50.0 µM), -0.6%.

On to `C#CC(CC)(CC)N=Cc1cc(Cl)cc(Cl)c1O`, for which the growth inhibition in experiment [1] (setting [7]) was 65%; in experiment [1] (setting [8]), 94% (active); in experiment [1] (at 50.0 µM), 89.2% (active); in experiment [2] (setting [7]), 42%; in experiment [2] (setting [8]), 97% (active); in experiment [2] (at 50.0 µM), 91.8% (active). The growth inhibition in experiment [3] (setting [7]) was 58%; in experiment [3] (setting [8]), 99% (active); in experiment [3] (at 50.0 µM), 92% (active); in experiment [4] (setting [7]) it was 41%; in experiment [4] (setting [8]) it was 72% (active); in experiment [4] (at 50.0 µM), 88.7% (active). The growth inhibition in experiment [5] (setting [7]) was 51%; in experiment [5] (setting [8]) it was 66%; in experiment [5] (at 50.0 µM), 90.7% (active); in experiment [6] (setting [7]), 69%; in experiment [6] (setting [8]), 98% (active); in experiment [6] (at 50.0 µM), 90.5% (active).

Regarding `C/C(C=C(C#N)C#N)=C\c1ccc([N+](=O)[O-])cc1`, the growth inhibition in experiment [1] (setting [7]) is -9%; in experiment [1] (setting [8]), 67%; in experiment [1] (at 50.0 µM), 78.2% (active); in experiment [2] (setting [7]), -16%; in experiment [2] (setting [8]) it was 67%; in experiment [2] (at 50.0 µM) it was 70.4% (active). For the same molecule, the growth inhibition in experiment [3] (setting [7]) was -1%; in experiment [3] (setting [8]), 40%; in experiment [3] (at 50.0 µM) it was 64.8%; in experiment [4] (setting [7]), 36%; in experiment [4] (setting [8]), 60%; in experiment [4] (at 50.0 µM), 55.5%. Moreover, the growth inhibition in experiment [5] (setting [7]) is 15%; in experiment [5] (setting [8]), 81% (active); in experiment [5] (at 50.0 µM) it was 64.8%; in experiment [6] (setting [7]), -3%; in experiment [6] (setting [8]) it was 89% (active); in experiment [6] (at 50.0 µM), 67.3%.

`COc1ccc(-n2c3c(c4c(N)ncnc42)CCCC3)cc1`: the growth inhibition is -2% in experiment [1] (setting [7]); -4% in experiment [1] (setting [8]); -21.3% in experiment [1] (at 50.0 µM); -12% in experiment [2] (setting [7]); -3% in experiment [2] (setting [8]); -7.3% in experiment [2] (at 50.0 µM). In addition, the growth inhibition in experiment [3] (setting [7]) is 11%; in experiment [3] (setting [8]), -3%; in experiment [3] (at 50.0 µM) it was -13%; in experiment [4] (setting [7]), -11%; in experiment [4] (setting [8]), 43%; in experiment [4] (at 50.0 µM), -33%. Moreover, the growth inhibition in experiment [5] (setting [7]) is -2%; in experiment [5] (setting [8]), -13%; in experiment [5] (at 50.0 µM), -69.2%; in experiment [6] (setting [7]), 2%; in experiment [6] (setting [8]) it was -13%; in experiment [6] (at 50.0 µM), -16.4%.

As for `Cc1ccc(C2(O)CCN(Cc3ccccc3)CC2)cc1`, the growth inhibition in experiment [1] (setting [7]) was 30%; in experiment [1] (setting [8]), 85% (active); in experiment [1] (at 50.0 µM) it was 56.5%; in experiment [2] (setting [7]) it was 39%; in experiment [2] (setting [8]), 99% (active); in experiment [2] (at 50.0 µM), 8.3%. In addition, the growth inhibition in experiment [3] (setting [7]) is 47%; in experiment [3] (setting [8]), 72% (active); in experiment [3] (at 50.0 µM) it was 70% (active); in experiment [4] (setting [7]), 75% (active); in experiment [4] (setting [8]) it was 89% (active); in experiment [4] (at 50.0 µM) it was 61.8%. The growth inhibition is 64% in experiment [5] (setting [7]); 81% (active) in experiment [5] (setting [8]); 41% in experiment [5] (at 50.0 µM); 37% in experiment [6] (setting [7]); 98% (active) in experiment [6] (setting [8]); 47% in experiment [6] (at 50.0 µM).

With `CCCN(CCC)c1ccc(Cc2ccc(N(CCC)CCC)cc2N)c(N)c1`, the growth inhibition in experiment [1] (setting [7]) is -3%; in experiment [1] (setting [8]), 96% (active); in experiment [1] (at 50.0 µM), 97.8% (active); in experiment [2] (setting [7]), -5%; in experiment [2] (setting [8]) it was 98% (active); in experiment [2] (at 50.0 µM), 98.3% (active). Also, the growth inhibition in experiment [3] (setting [7]) is -6%; in experiment [3] (setting [8]), 99% (active); in experiment [3] (at 50.0 µM), 44.5%; in experiment [4] (setting [7]) it was -1%; in experiment [4] (setting [8]), 91% (active); in experiment [4] (at 50.0 µM), 97% (active). Further, the growth inhibition in experiment [5] (setting [7]) is -1%; in experiment [5] (setting [8]), 96% (active); in experiment [5] (at 50.0 µM), 96.8% (active); in experiment [6] (setting [7]), -5%; in experiment [6] (setting [8]), 95% (active); in experiment [6] (at 50.0 µM) it was 98.1% (active).

As to `COC(=O)c1ccc(CCC2=CC(=O)C=CC2=O)cc1`, the growth inhibition in experiment [1] (setting [7]) was 39%; in experiment [1] (setting [8]) it was 99% (active); in experiment [1] (at 50.0 µM), 84.3% (active); in experiment [2] (setting [7]) it was 39%; in experiment [2] (setting [8]), 100% (active); in experiment [2] (at 50.0 µM) it was 92.8% (active). Moreover, the growth inhibition in experiment [3] (setting [7]) is 35%; in experiment [3] (setting [8]), 100% (active); in experiment [3] (at 50.0 µM), 91.2% (active); in experiment [4] (setting [7]) it was 29%; in experiment [4] (setting [8]) it was 75% (active); in experiment [4] (at 50.0 µM), 89.3% (active). In addition, the growth inhibition in experiment [5] (setting [7]) is 43%; in experiment [5] (setting [8]), 100% (active); in experiment [5] (at 50.0 µM), 91.3% (active); in experiment [6] (setting [7]), 49%; in experiment [6] (setting [8]) it was 99% (active); in experiment [6] (at 50.0 µM) it was 65.8%.

As for `Nc1ccccc1C(=O)NCCc1c[nH]c2ccccc12`, the growth inhibition in experiment [1] (setting [7]) is 1%; in experiment [1] (setting [8]), 34%; in experiment [1] (at 50.0 µM) it was 6.35%; in experiment [2] (setting [7]) it was -3%; in experiment [2] (setting [8]), 6%; in experiment [2] (at 50.0 µM) it was 11.8%. The growth inhibition was 4% in experiment [3] (setting [7]); 40% in experiment [3] (setting [8]); 33.8% in experiment [3] (at 50.0 µM); -5% in experiment [4] (setting [7]); 27% in experiment [4] (setting [8]); 66.6% in experiment [4] (at 50.0 µM). Also, the growth inhibition was -7% in experiment [5] (setting [7]); 18% in experiment [5] (setting [8]); 48.5% in experiment [5] (at 50.0 µM); 3% in experiment [6] (setting [7]); 38% in experiment [6] (setting [8]); 7% in experiment [6] (at 50.0 µM).

Source of the values: PubChem BioAssay (NCI).
